# Measured values taken from PubChem BioAssay (NCATS).
# Inconclusive results are not listed. A call without a number means that no potency is given here. The source made the active and inactive calls. Calls come from the whole dose curve; as a rule, active = well fitted curve in the direction sought with a large enough effect; inconclusive = small, poorly fitted or top-dose-only effect, or another doubt; inactive = no such curve, though single readings can be large; an effect the other way counts as inactive or inconclusive.
# Tests used:
# [1] = Quantitative High-Throughput drug screen in 47 multiple myeloma cell lines against the NCATS MIPE library collection: PE2_PLB cell viability assay (AID 1919869); note: nearly all actives have a fitted effect of over 35% in size; note: potency is the fitted concentration of half-maximal effect
# From the text: PI: Beverly A. Mock Ph.D.
# Laboratory of Cancer Biology and Genetics,
# Center for Cancer Research, National Cancer Institute,
# National Institute of Health, Bethesda, Maryland
# Drug resistance and disease progression are common in multiple myeloma (MM) patients, underscoring the need for new therapeutic combinations. […] We hypothesized that effective combinations would reduce MYC expression and enhance p16 activity. […] These preclinical data identify potentially useful drug combinations for evaluation in drug-resistant MM and reveal potential mechanisms of combined drug sensitivity.
# Described herein is the primary MIPE qHTS used to cherrypick compounds. Validated compounds were then further tested for potential synergistic activiy.
# [1] Peat TJ, Gaikwad SM, Dubois W, Gyabaah-Kessie N, Zhang S, Gorjifard S, Phyo Z, Andres M, Hughitt VK, Simpson RM, Miller MA, Girvin AT, Taylor A, Williams D, D'Antonio N, Zhang Y, Rajagopalan A, Flietner E, Wilson K, Zhang X, Shinn P, Klumpp-Thomas C, McKnight C, Itkin Z, Chen L, Kazandijian D, Zhang J, Michalowski AM, Simmons JK, Keats J, Thomas CJ, Mock BA. Drug combinations identified by high-throughput screening promote cell cycle transition and upregulate Smad pathways in myeloma. Cancer Lett. 2023 Aug 1;568:216284. doi: 10.1016/j.canlet.2023.216284. Epub 2023 Jun 24. PMID: 37356470; PMCID: PMC10408729.
# SEQUENCE No. (e.g., 1, 2, 3, etc.); […] (e.g., Cells, Incubation, Reagent, etc.); VALUE and DESCRIPTION.
# 1; Cells; 5 uL; white, solid bottom 1536-well Greiner assay plate.
# 2; Compounds; 23 nL; Kalypsis pin tool (Wako USA) equipped with a 1536-well pin head to transfer to the assay plates.
# 3; Incubation; 48 hours; 37C incubation.
# 4; Reagent;5uL; CellTiter Glo (Promega).
# 5; Detector; 425V; Luminescence; Viewlux PerkinElmer.
# NOTES (numbers refer to Sequence numbers above)
# 1. The cell-based screening methods employed in this study were like those previously published. Briefly, the corresponding myeloma cell lines were screened in 1,536-well plates with 500 cells, 5-uL per well for inhibition of cell viability (assessed by measuring ATP levels with CellTiterGlo).
# 2. NCATS MIPE 4.0 library of approved and investigational drugs were added using the Kalypsis pin tool. Wells treated with DMSO only for 100% viability and media only for 0% viability were used as controls.
# 3. The assay plates were covered and incubated for 48 hours in a 37C, 5% CO2 incubator with controlled humidity.
# 4. After 48 hours, CellTilter-GloTM luminescent substrate mix (Promega) reagent was added to the assay plate and plates we incubated for 5 min at room temperature.
# 5. Signal was measured as median relative luminescence units on a ViewLux (PerkinElmer) multiplate reader.
# [1] […]
# [2] = Quantitative High-Throughput drug screen in 47 multiple myeloma cell lines against the NCATS MIPE library collection: RPMI8226_ATCC cell viability assay (AID 1919871); note: nearly all actives have a fitted effect of over 30% in size; note: potency is the fitted concentration of half-maximal effect
# Outline: (§1)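 ATP-based CellTiter-Glo luminescence after 48 h drug exposure (37 °C, 5% CO2) of 500 myeloma cells per well. DMSO-only wells set 100% viability, media-only wells 0%; MIPE 4.0 library added by pin tool.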
# [3] = Quantitative High-Throughput drug screen in 47 multiple myeloma cell lines against the NCATS MIPE library collection: OPM2_DSMZ cell viability assay (AID 1919872); note: nearly all actives have a fitted effect of over 30% in size
# Outline: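 Inhibition of cell viability is measured here. Each line was plated at 500 cells per well, treated with MIPE 4.0 drugs, kept 48 hours at 37C, then assayed for ATP content by CellTiter-Glo luminescence.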
# [4] = Quantitative High-Throughput drug screen in 47 multiple myeloma cell lines against the NCATS MIPE library collection: KMS11_JCRBsus cell viability assay (AID 1919873); note: nearly all actives have a fitted effect of over 50% in size; note: potency is the fitted concentration of half-maximal effect
# Outline: as §1
# [5] = target: Cytochrome P450 3A4 (Homo sapiens) (UniProt P08684); assay: qHTS for inhibitors of CYP3A4 against the NCATS DSHEA and TCM libraries (AID 1919971);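 note: inhibition lowers luminescence from luciferin made by CYP3A4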
# Chain of Cytochrome P450 3A4 (Homo sapiens) (P08684 whole entry, looked up, canonical isoform): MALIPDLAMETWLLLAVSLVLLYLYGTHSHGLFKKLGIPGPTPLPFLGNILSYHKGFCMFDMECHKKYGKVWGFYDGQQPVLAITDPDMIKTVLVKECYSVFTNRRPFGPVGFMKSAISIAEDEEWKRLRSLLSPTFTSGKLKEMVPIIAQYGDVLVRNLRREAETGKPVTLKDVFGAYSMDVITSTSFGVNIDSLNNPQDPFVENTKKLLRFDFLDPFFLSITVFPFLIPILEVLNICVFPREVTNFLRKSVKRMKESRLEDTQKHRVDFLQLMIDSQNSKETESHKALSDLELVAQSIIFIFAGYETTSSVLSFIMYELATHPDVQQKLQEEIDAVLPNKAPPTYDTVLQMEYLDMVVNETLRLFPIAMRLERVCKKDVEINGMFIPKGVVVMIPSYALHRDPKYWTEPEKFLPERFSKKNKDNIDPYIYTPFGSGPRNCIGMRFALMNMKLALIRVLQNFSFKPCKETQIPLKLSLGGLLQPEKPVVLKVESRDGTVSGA
# Outline: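 Each CYP isoform and its pro-luciferin substrate, at isoform-specific final concentrations, were preincubated 15 min at RT with substances. NADPH regeneration solution (1x) started a 30-45 min reaction, and P450-Glo luminescence was read.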
# [6] = target: Cytochrome P450 2D6 (Homo sapiens) (UniProt P10635); assay: qHTS for inhibitors of CYP2D6 against the NCATS DSHEA and TCM libraries (AID 1919972)
# Chain of Cytochrome P450 2D6 (Homo sapiens) (P10635 whole entry, looked up): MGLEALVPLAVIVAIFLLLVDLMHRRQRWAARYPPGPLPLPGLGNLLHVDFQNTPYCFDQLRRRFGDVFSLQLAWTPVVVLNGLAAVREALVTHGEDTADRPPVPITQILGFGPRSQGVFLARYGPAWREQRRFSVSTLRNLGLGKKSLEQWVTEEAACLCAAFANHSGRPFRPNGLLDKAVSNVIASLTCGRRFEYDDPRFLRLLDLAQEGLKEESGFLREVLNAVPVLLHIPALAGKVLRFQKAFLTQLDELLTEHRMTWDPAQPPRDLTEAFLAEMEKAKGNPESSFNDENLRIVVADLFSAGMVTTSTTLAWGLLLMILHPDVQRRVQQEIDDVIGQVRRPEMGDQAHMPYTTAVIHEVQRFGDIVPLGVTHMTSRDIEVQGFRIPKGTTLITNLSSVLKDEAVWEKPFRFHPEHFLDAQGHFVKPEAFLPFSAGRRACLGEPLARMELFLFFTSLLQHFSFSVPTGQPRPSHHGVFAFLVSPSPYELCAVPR
# Outline: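 CYP2D6 enzyme with pro-luciferin substrate in manufacturer buffer (typically 100 mM KPO4), preincubated 15 min RT with substances (most at 19.5 nM upward); NADPH regeneration system (1x) started 30–45 min RT reaction; P450-Glo luminescence read after 30 min; quinidine as intraplate control.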
# [7] = Quantitative High-Throughput drug screen in 47 multiple myeloma cell lines against the NCATS MIPE library collection: VP6_DJ cell viability assay (AID 1919867); note: nearly all actives have a fitted effect of over 40% in size; note: potency is the fitted concentration of half-maximal effect
# Outline: as §1
# [8] = Quantitative High-Throughput drug screen in 47 multiple myeloma cell lines against the NCATS MIPE library collection: UTMC2_PLB cell viability assay (AID 1919868); details: CellTiter-Glo ATP luminescence, 48 h; note: potency is the fitted concentration of half-maximal effect; nearly all actives have a fitted effect of over 55% in size
# Outline: as §1
# [9] = Quantitative High-Throughput drug screen in 47 multiple myeloma cell lines against the NCATS MIPE library collection: PCM6_Riken cell viability assay (AID 1919870); note: nearly all actives have a fitted effect of over 30% in size; note: potency is the fitted concentration of half-maximal effect
# Outline: as §1
# [10] = Quantitative High-Throughput drug screen in 47 multiple myeloma cell lines against the NCATS MIPE library collection: KMS28BM_JCRB cell viability assay (AID 1919874); note: nearly all actives have a fitted effect of over 35% in size; note: potency is the fitted concentration of half-maximal effect
# Outline: as §1
smiles,measurement,setting,value
O=C(O)c1nn(Cc2ccc(Cl)cc2Cl)c2ccccc12,Potency,[1],inactive
same,Potency,[2],inactive
same,outcome,[3],inactive
same,Potency,[4],inactive
C[C@]12CC[C@H](O)CC1=CC[C@@H]1[C@@H]2CC[C@]2(C)C(=O)CC[C@@H]12,outcome,[5],inactive
same,outcome,[6],inactive
C[C@@H]1C[C@@H]([C@H](O)CC2CC(=O)NC(=O)C2)C(=O)[C@@H](C)C1,Potency,[7],296 nM (active)
same,Potency,[8],833 nM (active)
same,Potency,[1],1480 nM (active)
same,Potency,[9],935 nM (active)
same,Potency,[2],833 nM (active)
same,Potency,[4],187 nM (active)
same,Potency,[10],833 nM (active)
COc1ccc(C(=O)N2CCCC2=O)cc1,Potency,[1],inactive
same,Potency,[2],2350 nM (active)
same,Potency,[4],20900 nM (active)
same,Potency,[10],8330 nM (active)
COC(=O)C1=CCCN(C)C1,Potency,[7],inactive
same,Potency,[1],inactive
same,Potency,[9],inactive
same,outcome,[3],inactive
same,Potency,[4],inactive
same,Potency,[10],inactive
